# In ChEMBL document CHEMBL1961873, “Compounds: GSK PKIS; Assays: Nanosyn kinase panel” (2012):
# Legend:
# [1] = target: T1, Inhibitor of nuclear factor kappa-B kinase subunit epsilon (Homo sapiens) (UniProt Q14164); conditions: at 1 µM;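 further: reported values are averaged percent inhibition figures against human IKKε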
# T1 sequence (whole entry): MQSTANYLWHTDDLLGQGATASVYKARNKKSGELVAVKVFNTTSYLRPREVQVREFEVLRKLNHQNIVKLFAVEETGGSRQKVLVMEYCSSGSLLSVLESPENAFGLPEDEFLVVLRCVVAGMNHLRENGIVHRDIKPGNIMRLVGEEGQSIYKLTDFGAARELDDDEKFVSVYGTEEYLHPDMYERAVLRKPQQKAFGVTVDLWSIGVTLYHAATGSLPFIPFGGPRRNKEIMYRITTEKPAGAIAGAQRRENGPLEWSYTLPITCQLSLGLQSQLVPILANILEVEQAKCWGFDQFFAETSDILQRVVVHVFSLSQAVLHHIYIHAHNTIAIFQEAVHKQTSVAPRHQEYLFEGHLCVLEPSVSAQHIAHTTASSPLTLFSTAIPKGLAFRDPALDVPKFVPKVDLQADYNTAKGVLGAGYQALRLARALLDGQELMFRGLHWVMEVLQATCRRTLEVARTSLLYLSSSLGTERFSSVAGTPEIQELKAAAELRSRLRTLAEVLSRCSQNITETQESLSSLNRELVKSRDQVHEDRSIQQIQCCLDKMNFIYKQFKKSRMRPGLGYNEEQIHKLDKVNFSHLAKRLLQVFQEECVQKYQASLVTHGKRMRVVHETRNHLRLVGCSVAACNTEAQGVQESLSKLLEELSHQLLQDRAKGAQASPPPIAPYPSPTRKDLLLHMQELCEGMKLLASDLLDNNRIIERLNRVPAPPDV
# [2] = target: T2, Serine/threonine-protein kinase Nek1 (Homo sapiens) (UniProt Q96PY6); conditions: at 0.1 µM
# T2 sequence (whole entry): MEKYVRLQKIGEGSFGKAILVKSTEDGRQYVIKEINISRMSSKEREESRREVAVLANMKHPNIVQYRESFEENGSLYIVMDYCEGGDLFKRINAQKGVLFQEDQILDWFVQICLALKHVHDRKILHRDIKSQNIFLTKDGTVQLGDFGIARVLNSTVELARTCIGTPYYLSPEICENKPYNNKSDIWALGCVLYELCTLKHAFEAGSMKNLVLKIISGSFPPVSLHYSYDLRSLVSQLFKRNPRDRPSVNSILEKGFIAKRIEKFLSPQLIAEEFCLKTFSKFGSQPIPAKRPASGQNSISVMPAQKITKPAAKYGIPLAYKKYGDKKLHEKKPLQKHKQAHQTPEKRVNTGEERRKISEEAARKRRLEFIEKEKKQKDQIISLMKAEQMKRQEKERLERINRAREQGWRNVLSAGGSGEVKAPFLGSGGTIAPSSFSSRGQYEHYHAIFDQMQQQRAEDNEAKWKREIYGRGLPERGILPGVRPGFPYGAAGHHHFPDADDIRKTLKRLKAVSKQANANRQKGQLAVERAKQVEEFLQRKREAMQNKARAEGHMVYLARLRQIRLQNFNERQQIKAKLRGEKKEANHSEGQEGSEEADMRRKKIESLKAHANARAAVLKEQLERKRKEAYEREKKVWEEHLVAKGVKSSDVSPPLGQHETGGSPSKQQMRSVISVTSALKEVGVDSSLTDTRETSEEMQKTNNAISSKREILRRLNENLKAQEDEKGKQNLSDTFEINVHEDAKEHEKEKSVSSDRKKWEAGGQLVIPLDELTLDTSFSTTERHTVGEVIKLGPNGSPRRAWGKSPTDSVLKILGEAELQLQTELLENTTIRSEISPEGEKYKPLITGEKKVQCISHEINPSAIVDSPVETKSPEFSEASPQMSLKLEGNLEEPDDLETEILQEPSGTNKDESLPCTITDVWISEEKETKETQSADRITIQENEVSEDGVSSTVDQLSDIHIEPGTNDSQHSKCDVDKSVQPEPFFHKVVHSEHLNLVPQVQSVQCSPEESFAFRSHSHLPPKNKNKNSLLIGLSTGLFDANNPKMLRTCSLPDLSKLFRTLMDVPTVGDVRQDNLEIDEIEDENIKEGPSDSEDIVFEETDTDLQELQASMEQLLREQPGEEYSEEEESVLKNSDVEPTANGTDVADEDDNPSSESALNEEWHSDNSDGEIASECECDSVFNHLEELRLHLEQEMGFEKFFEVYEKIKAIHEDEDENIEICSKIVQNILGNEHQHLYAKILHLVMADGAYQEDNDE
# [3] = target: T2, Serine/threonine-protein kinase Nek1 (Homo sapiens); conditions: at 1 µM
# [4] = target: T3, Serine/threonine-protein kinase Nek2 (Homo sapiens) (UniProt P51955); conditions: at 0.1 µM
# T3 sequence (whole entry): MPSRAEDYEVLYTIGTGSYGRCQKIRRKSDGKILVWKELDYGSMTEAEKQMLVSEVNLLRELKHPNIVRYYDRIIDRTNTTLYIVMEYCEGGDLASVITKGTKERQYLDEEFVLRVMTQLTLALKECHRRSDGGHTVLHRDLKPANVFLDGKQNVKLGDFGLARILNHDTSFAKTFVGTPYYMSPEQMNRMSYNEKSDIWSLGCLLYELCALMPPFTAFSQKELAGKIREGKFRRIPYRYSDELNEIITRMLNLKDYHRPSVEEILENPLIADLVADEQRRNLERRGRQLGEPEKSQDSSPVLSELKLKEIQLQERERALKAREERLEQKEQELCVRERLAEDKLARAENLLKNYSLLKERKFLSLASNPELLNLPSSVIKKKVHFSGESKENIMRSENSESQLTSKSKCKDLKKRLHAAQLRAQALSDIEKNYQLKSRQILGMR
# [5] = target: T3, Serine/threonine-protein kinase Nek2 (Homo sapiens); conditions: at 1 µM
# [6] = target: Serine/threonine-protein kinase Nek6 (Homo sapiens) (UniProt Q9HC98); conditions: at 0.1 µM
# [7] = target: Serine/threonine-protein kinase Nek6 (Homo sapiens) (UniProt Q9HC98); conditions: at 1 µM
# [8] = target: Serine/threonine-protein kinase Nek7 (Homo sapiens) (UniProt Q8TDX7); conditions: at 0.1 µM
# [9] = target: Serine/threonine-protein kinase Nek7 (Homo sapiens) (UniProt Q8TDX7); conditions: at 1 µM
# [10] = target: T4, Serine/threonine-protein kinase Nek9 (Homo sapiens) (UniProt Q8TD19); conditions: at 0.1 µM
# T4 sequence (whole entry): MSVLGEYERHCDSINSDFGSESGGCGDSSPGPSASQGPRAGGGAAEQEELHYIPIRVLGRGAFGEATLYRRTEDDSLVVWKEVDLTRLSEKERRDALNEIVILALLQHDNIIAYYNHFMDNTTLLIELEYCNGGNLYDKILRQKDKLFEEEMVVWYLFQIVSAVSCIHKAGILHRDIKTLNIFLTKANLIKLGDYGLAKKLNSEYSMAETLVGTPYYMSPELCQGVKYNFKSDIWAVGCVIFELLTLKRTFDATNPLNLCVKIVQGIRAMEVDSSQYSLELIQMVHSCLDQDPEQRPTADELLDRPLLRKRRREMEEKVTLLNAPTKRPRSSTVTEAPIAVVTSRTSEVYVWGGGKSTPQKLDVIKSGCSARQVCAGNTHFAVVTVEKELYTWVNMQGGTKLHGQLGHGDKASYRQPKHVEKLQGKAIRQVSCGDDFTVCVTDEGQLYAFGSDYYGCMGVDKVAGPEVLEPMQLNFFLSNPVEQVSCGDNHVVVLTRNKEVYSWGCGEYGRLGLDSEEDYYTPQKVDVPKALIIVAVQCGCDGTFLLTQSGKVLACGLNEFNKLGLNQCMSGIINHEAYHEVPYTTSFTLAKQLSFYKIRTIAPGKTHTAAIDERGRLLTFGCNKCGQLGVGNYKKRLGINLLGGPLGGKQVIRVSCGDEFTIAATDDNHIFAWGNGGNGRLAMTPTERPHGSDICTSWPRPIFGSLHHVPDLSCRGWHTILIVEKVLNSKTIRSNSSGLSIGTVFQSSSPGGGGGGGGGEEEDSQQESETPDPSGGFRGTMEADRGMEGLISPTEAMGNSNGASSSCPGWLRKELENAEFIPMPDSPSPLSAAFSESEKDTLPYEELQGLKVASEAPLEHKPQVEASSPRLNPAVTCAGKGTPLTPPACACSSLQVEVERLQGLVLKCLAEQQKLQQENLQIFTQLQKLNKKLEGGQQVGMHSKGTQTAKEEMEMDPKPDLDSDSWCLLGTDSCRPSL
# [11] = target: T4, Serine/threonine-protein kinase Nek9 (Homo sapiens); conditions: at 1 µM
# [12] = target: Serine/threonine-protein kinase PLK1 (Homo sapiens) (UniProt P53350); conditions: at 0.1 µM
# [13] = target: Serine/threonine-protein kinase PLK1 (Homo sapiens) (UniProt P53350); conditions: at 1 µM
# [14] = target: T5, Dual specificity protein kinase TTK (Homo sapiens) (UniProt P33981); conditions: at 0.1 µM
# T5 sequence (whole entry): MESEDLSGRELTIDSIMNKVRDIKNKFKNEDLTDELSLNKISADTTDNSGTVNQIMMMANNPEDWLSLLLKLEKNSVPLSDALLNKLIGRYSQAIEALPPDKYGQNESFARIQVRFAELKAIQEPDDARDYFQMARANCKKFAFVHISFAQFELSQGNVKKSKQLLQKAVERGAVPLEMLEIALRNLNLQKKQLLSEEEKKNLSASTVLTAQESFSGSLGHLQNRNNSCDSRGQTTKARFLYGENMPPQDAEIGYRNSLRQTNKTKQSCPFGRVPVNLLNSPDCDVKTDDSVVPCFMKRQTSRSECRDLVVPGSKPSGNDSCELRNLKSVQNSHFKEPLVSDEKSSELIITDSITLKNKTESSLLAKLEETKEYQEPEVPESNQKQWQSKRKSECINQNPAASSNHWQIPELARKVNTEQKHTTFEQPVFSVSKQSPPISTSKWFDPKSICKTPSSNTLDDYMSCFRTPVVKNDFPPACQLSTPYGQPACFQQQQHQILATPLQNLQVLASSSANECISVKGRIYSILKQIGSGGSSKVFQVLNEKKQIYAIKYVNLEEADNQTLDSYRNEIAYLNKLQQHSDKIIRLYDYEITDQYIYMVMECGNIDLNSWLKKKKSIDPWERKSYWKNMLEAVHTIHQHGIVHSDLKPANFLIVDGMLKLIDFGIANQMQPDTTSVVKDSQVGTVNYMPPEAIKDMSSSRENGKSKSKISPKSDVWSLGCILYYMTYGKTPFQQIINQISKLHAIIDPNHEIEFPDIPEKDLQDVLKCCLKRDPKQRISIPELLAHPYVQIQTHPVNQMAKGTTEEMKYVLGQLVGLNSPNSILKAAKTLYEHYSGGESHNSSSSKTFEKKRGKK
# [15] = test system: T6, Receptor-type tyrosine-protein kinase FLT3 (Homo sapiens), P36888 [D835Y]; conditions: at 1 µM
# T6 sequence (whole entry): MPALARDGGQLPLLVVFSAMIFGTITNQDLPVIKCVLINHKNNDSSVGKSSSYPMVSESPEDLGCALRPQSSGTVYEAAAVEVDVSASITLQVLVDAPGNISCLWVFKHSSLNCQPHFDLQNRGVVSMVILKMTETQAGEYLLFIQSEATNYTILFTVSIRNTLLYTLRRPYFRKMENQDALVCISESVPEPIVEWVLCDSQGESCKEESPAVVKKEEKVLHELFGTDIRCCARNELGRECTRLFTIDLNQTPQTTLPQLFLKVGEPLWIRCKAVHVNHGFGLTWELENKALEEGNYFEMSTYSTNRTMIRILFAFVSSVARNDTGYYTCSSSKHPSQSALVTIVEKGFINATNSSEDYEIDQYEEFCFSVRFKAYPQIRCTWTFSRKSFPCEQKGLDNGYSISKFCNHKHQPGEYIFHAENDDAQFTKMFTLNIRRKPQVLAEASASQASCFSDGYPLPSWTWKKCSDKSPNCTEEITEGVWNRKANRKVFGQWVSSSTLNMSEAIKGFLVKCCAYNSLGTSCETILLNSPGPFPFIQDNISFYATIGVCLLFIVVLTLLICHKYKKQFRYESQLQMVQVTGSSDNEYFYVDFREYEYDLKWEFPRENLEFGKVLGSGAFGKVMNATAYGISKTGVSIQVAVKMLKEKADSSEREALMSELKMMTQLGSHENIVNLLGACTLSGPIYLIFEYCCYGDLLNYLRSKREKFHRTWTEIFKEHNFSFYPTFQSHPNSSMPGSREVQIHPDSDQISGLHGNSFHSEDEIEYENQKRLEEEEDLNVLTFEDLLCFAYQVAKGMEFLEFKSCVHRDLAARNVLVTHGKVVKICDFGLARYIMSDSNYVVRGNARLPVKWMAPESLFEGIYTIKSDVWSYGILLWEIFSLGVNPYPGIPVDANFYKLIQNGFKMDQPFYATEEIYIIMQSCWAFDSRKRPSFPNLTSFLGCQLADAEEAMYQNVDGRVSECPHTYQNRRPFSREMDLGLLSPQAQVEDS
# [16] = target: Vascular endothelial growth factor receptor 3 (Homo sapiens) (UniProt P35916); conditions: at 0.1 µM
# [17] = target: Vascular endothelial growth factor receptor 3 (Homo sapiens) (UniProt P35916); conditions: at 1 µM
# [18] = target: Macrophage colony-stimulating factor 1 receptor (Homo sapiens) (UniProt P07333); conditions: at 0.1 µM
# [19] = target: Macrophage colony-stimulating factor 1 receptor (Homo sapiens) (UniProt P07333); conditions: at 1 µM
# [20] = target: Tyrosine-protein kinase Fyn (Homo sapiens) (UniProt P06241); conditions: at 0.1 µM
# Chain of Tyrosine-protein kinase Fyn (Homo sapiens) (P06241 2-537 limits assumed): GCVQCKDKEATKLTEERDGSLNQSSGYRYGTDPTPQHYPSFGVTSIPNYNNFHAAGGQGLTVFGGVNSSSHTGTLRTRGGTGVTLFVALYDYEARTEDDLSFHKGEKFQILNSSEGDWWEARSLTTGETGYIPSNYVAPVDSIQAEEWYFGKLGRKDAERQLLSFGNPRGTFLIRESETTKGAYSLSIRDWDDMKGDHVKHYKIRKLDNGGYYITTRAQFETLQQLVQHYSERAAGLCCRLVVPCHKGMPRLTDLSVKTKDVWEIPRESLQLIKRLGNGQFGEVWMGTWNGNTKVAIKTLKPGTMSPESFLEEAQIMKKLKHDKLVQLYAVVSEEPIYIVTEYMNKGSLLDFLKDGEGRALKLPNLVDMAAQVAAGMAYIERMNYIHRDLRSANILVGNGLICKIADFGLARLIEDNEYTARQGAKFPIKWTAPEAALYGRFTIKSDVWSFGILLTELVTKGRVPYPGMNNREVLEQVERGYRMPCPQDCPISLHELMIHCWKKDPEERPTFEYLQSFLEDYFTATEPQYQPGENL
# Chain of Serine/threonine-protein kinase PLK1 (Homo sapiens) (P53350 whole entry): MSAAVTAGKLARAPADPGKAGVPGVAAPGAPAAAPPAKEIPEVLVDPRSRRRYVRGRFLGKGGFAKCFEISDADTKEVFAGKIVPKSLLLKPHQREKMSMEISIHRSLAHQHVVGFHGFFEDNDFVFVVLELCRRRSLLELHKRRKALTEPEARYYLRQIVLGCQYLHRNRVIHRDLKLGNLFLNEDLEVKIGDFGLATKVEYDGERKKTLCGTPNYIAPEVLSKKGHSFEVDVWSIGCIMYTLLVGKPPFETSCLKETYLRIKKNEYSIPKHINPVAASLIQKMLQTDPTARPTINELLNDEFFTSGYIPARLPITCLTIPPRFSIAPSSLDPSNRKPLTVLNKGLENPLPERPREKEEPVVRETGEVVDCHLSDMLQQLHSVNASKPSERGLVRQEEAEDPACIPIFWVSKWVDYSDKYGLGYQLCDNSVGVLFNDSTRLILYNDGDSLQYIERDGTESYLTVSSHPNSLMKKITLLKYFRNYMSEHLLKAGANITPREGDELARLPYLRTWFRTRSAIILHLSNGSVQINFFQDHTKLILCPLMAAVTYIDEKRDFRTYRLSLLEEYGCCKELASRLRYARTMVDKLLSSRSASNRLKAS
# Chain of Serine/threonine-protein kinase Nek7 (Homo sapiens) (Q8TDX7 whole entry, looked up): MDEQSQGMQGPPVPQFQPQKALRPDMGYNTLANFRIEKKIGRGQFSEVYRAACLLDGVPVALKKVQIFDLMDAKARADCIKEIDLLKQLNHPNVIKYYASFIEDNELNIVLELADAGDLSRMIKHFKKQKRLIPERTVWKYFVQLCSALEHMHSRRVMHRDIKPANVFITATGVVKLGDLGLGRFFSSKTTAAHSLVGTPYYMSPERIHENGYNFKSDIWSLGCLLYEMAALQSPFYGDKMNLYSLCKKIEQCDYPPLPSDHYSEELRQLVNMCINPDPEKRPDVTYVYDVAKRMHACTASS
# Chain of Serine/threonine-protein kinase Nek6 (Homo sapiens) (Q9HC98 whole entry): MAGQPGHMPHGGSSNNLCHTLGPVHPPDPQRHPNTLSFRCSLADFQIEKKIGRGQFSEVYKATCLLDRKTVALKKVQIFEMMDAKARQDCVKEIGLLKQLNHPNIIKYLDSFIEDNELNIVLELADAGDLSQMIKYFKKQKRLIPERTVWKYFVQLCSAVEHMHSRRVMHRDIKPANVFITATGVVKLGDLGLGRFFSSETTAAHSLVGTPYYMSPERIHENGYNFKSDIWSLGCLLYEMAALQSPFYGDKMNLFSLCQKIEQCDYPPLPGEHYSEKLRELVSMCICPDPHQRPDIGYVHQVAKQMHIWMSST
# Chain of Vascular endothelial growth factor receptor 3 (Homo sapiens) (P35916 whole entry): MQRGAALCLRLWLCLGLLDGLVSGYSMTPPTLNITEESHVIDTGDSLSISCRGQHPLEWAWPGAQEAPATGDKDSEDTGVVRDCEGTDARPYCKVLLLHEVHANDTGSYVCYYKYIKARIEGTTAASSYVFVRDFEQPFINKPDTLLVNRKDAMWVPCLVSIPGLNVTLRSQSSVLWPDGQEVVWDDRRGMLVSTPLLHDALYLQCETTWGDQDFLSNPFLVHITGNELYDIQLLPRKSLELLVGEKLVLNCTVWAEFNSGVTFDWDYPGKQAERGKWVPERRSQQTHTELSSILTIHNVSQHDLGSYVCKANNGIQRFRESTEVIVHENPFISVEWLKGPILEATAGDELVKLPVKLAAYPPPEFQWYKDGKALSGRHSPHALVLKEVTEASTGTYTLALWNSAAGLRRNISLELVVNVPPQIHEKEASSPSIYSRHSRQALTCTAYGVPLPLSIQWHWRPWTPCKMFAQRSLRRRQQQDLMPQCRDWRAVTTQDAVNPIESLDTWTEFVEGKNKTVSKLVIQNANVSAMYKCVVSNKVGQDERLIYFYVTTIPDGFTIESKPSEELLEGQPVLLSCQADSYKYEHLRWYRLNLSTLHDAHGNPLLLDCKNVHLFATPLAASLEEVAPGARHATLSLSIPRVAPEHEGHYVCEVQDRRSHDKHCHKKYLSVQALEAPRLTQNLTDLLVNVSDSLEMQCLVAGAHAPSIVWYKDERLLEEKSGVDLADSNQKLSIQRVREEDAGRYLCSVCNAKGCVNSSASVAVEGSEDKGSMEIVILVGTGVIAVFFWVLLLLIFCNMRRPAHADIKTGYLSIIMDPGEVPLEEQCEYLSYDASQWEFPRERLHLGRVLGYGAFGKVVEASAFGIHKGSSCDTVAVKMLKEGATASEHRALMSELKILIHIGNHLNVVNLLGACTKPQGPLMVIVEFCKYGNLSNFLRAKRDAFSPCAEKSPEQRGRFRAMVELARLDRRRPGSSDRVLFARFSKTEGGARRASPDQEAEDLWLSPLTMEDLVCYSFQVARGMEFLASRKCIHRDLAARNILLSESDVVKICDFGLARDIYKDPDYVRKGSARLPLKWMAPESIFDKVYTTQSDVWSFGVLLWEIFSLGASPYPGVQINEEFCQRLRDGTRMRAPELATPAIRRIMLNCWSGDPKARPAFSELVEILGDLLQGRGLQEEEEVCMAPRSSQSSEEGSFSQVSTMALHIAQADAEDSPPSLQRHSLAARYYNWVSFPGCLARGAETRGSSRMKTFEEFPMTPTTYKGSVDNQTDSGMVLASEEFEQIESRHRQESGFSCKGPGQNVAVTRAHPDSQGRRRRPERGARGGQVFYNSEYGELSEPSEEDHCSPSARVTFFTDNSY
# Chain of Macrophage colony-stimulating factor 1 receptor (Homo sapiens) (P07333 whole entry): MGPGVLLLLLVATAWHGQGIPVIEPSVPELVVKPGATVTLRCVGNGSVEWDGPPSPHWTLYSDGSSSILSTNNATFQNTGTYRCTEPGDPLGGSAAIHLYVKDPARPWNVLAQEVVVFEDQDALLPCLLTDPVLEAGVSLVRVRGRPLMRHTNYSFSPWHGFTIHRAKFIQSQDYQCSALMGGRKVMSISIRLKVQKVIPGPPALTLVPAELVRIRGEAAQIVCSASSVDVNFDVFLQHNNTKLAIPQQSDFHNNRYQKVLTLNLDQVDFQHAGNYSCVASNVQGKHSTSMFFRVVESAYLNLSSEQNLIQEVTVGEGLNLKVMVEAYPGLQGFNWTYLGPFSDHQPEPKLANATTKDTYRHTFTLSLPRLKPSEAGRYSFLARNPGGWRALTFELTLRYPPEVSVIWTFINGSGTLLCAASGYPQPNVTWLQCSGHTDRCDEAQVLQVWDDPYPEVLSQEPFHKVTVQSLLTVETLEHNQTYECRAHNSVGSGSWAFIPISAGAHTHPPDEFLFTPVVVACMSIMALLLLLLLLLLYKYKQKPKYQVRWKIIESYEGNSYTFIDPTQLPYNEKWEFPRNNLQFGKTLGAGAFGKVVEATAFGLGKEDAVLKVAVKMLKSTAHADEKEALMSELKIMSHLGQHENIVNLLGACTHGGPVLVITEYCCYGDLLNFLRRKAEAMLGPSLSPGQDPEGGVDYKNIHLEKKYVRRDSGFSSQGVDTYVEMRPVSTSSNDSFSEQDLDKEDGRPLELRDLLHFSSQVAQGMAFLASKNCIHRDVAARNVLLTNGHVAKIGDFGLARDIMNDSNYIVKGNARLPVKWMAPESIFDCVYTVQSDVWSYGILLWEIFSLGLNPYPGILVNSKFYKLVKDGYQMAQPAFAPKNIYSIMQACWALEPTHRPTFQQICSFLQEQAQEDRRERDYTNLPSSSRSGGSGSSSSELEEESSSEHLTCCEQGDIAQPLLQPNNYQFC
Structure (SMILES),inhibition [1] [%],inhibition [2] [%],inhibition [3] [%],inhibition [4] [%],inhibition [5] [%],inhibition [6] [%],inhibition [7] [%],inhibition [8] [%],inhibition [9] [%],inhibition [10] [%],inhibition [11] [%],inhibition [12] [%],inhibition [13] [%],inhibition [14] [%],inhibition [15] [%],inhibition [16] [%],inhibition [17] [%],inhibition [18] [%],inhibition [19] [%],inhibition [20] [%]
COc1cc2ncn(-c3cc(OCc4ccccc4S(C)(=O)=O)c(C#N)s3)c2cc1OC,115,2.58,3,6.68,14.4,3.33,-0.15,4.85,3.13,3.17,1.96,10,47.5,5.84,23.9,26.8,73.4,6.26,33.2,30.9
COC(=O)c1ccc2c(c1)C(=Cc1cc(Br)c(O)c(Br)c1)C(=O)N2,13.9,2.53,2.21,4.16,2.86,0.58,2.21,4.31,8.9,6.38,11.3,5.7,17.4,13.3,4.72,1.46,9.65,2.87,16.5,5.27
CN(c1ccc(NC(=O)Nc2ccc(OC(F)(F)F)cc2)cc1)c1ccnc(Nc2cccc(S(N)(=O)=O)c2)n1,7.75,0.8,2.63,2.68,3.03,1.81,0.14,1.37,-1.48,2.65,17.1,2.14,-0.02,4.18,43.2,37.5,90.1,42.6,86.1,8.93
